The values that follow come from PubChem BioAssay.

For assay [1], the system named is XIP peptide (Xip251-270) binding. Description: XIP fragment 251-270 binding compounds – biochemical, small-molecule microarray, fluorescence 635/667 nm, 0.1 µg/mL protein, primary screen (AID 1182). Conditions: fluorescent protein binding, 635 nm, higher = more signal, called active from +8 up or from −8 down.
A further assay relates to XIP peptide (Xip251-270). The experiment in a line: compounds binding XIP fragment 251-270 – biochemical, small-molecule microarray, fluorescence 635/667 nm, 0.5 µg/mL protein, primary screen (AID 1183). The note with it: fluorescence 635 nm, higher = more signal.
Assay [2] is described as follows: blood-stage malaria parasite viability loss – strain 3D7, DAPI fluorescence, 100 nL, primary screen (AID 1184).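 Also: parasites grown inside human red blood cells in medium with human serum.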 The note with it: P. falciparum 3D7 growth, 3 d, higher = more signal.
The target in assay [3] is Homeobox protein Hox-A13 (Mus musculus) (UniProt Q62424). The experiment in a line: disruptors of Hoxa13 oligonucleotide interaction – biochemical, fluorescence polarization, labeled oligonucleotide, primary screen (AID 1185). The note with it: Hoxa13:DNA binding, 15 min, higher = more signal, called active from +8 up or from −8 down.
Assay [4] can be described thus: blockers of DNA damage checkpoint Chk1 activation – imaging, HeLa, hydroxyurea, phospho-Chk1 antibody, percent positive cells, primary screen (AID 1186). The note with it: hydroxyurea-induced phospho-Chk1 immunofluorescence imaging, higher = more signal.
Assay [5] can be described thus: blockers of DNA damage checkpoint Chk1 activation – imaging, HeLa, hydroxyurea, phospho-Chk1 nuclear intensity, primary screen (AID 1187). Conditions: hydroxyurea-induced phospho-Chk1 immunofluorescence imaging, higher = more signal.

Active and inactive are the calls of the source. Unless noted, no rule for the calls is given here.

Homeobox protein Hox-A13 (Mus musculus), sequence (Q62424 whole entry, looked up): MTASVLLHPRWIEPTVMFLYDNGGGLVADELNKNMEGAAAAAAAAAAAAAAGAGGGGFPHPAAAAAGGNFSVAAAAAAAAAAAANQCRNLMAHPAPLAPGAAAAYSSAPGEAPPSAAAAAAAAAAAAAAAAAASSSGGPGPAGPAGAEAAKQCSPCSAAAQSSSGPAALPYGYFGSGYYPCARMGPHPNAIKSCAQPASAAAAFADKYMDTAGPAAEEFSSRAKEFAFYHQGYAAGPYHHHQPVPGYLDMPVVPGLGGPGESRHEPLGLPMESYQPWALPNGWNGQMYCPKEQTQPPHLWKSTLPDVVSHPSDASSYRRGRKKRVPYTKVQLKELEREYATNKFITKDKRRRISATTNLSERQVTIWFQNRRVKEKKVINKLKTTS

Regarding `C=C(CCCC)/C(=C/C[C@H](OC(C)=O)c1ccccc1OCCO)c1cc(C(=O)OC)ccc1OC`, the values for the composite z-score (in assay [1]; in the assay on XIP peptide (Xip251-270)) were 0.0757 (inactive) and -0.167, respectively. The z-score in assay [2] was -2.66; in assay [3] it was -3.55 (inactive); in assay [4] it was -0.836 (inactive); in assay [5], -0.714 (inactive).

Regarding `COCCOC(=O)N1C(=O)[C@@]2(c3cc(C#CCC(C(=O)OC)C(=O)OC)ccc31)[C@H](c1ccccc1OCCO)N1[C@H](c3ccccc3)[C@H](c3ccccc3)OC(=O)[C@H]1[C@@H]2C(=O)N1CCN(c2ncccn2)CC1`, the composite z-score is 0.311 (inactive) in assay [1] and 0.62 in the assay on XIP peptide (Xip251-270). Moreover, the z-score in assay [2] was -2.25; in assay [3], 0.271 (inactive); in assay [4], -0.225 (inactive); in assay [5] it was -0.236 (inactive).

On to `C[N+](C)(C)CCCCNC(=O)[C@H]1C[C@H]2C(=O)N3CCC[C@H]3C(=O)N2[C@H]1c1cccc(OCCO)c1`, for which the composite z-score in assay [1] is 0.265 (inactive); in the assay with XIP peptide (Xip251-270), -0.465. For the same compound, the z-score in assay [2] is 1.2; in assay [3] it was -2.27 (inactive); in assay [4] it was -0.302 (inactive); in assay [5], -0.124 (inactive).

In the case of `COC(=O)[C@@]1(Cc2ccc(F)cc2)[C@H]2c3cc(C(=O)N(C)C)n(Cc4ccc(Cl)c(C(F)(F)F)c4)c3C[C@H]2CN1C(=O)c1ccccc1`, the composite z-score in assay [1] was -0.512 (inactive); in the assay with XIP peptide (Xip251-270), 0.503. Moreover, the z-score in assay [2] is -1.6; in assay [3] it was -2.75 (inactive); in assay [4], 1.09 (inactive); in assay [5], 0.528 (inactive).

As to `O=C1c2ccccc2[C@](Cc2ccccc2I)(C(=O)NCCN2CCOCC2)[C@H](c2ccc(CO)cc2)N1C1CCCCC1`, the composite z-score in assay [1] was 0.45 (inactive); in the assay on XIP peptide (Xip251-270), 0.652. The z-score in assay [2] was -1.79; in assay [3], -5.61 (inactive); in assay [4], 0.16 (inactive); in assay [5], -6.65 (inactive).

As for `NC(=O)[C@@H]1[C@H]2C(=O)O[C@H](c3ccccc3)[C@H](c3ccccc3)N2[C@H](c2ccc(O)cc2)[C@@]12C(=O)Nc1ccccc12`, the composite z-score in assay [1] was 0.138 (inactive); with XIP peptide (Xip251-270), 0.507. Moreover, the z-score is -1.28 in assay [2], -5.09 (inactive) in assay [3], -0.0838 (inactive) in assay [4] and -0.0447 (inactive) in assay [5].

With `CC(C)(C)OC(=O)CC[C@]1(C(=O)N2CCOCC2)N=C(c2ccc(OCCCO)cc2)O[C@H]1c1ccccc1N=[N+]=[N-]`, the results for the composite z-score (in assay [1]; with XIP peptide (Xip251-270)) were 0.472 (inactive) and 0.472, respectively. Besides, the z-score in assay [2] was -2.28; in assay [3] it was -5.38 (inactive); in assay [4], -0.112 (inactive); in assay [5], 0.0839 (inactive).

For `CC[C@@H]1C=C(C(=O)O)[C@H](c2ccc(Br)cc2)N1S(=O)(=O)c1ccc(C)cc1`, the composite z-score is 0.693 (inactive) in assay [1] and 0.159 in the assay with XIP peptide (Xip251-270). Moreover, the z-score in assay [2] is -0.737; in assay [3] it was -3.11 (inactive); in assay [4] it was -0.0321 (inactive); in assay [5], 0.0367 (inactive).

Take `C=CCNC(=O)[C@@H]1[C@H]2C(=O)O[C@H](c3ccccc3)[C@H](c3ccccc3)N2[C@H](c2ccccc2OCCO)[C@@]12C(=O)N(C(=O)OCCOC)c1ccccc12`: the composite z-score in assay [1] is 3.44 (inactive); in the assay on XIP peptide (Xip251-270) it was 0.737. Also, the z-score is -1.16 in assay [2], -4.27 (inactive) in assay [3], 0.115 (inactive) in assay [4] and 0.494 (inactive) in assay [5].

In the case of `C=CCN1C(=O)[C@]2(O[C@H](CCn3cc([C@H](O)c4ccccc4)nn3)[C@@H]([Si](C)(C)c3ccc(OC)cc3)[C@@H]2C)c2ccccc21`, the composite z-score is 0.507 (inactive) in assay [1] and -0.579 in the assay on XIP peptide (Xip251-270). For the same compound, the z-score in assay [2] is -1.69; in assay [3] it was -5.68 (inactive); in assay [4], -0.831 (inactive); in assay [5], -0.475 (inactive).

As for `CCCCCCc1nc(-c2ccc(OC)nc2)cc2c1[Si](C(C)C)(C(C)C)O[C@H]2c1ccccc1`, the composite z-score is -0.652 (inactive) in assay [1] and -0.487 in the assay with XIP peptide (Xip251-270). The z-score in assay [2] is -0.421; in assay [3] it was -2.62 (inactive); in assay [4] it was -0.732 (inactive); in assay [5], -0.722 (inactive).

For `[N-]=[N+]=NCc1ccccc1C[C@]1(C(=O)N2CCCCC2)N=C(c2ccc(OCCCO)cc2)O[C@H]1c1ccccc1N=[N+]=[N-]`, the composite z-score in assay [1] is 0.113 (inactive); with XIP peptide (Xip251-270) it was 0.694. The z-score in assay [2] was -1.95; in assay [3], 0.766 (inactive); in assay [4] it was -0.273 (inactive); in assay [5] it was -0.448 (inactive).

Turning to `[N-]=[N+]=Nc1ccccc1[C@@H]1OC(c2ccc(OCCCO)cc2)=N[C@]1(Cc1ccccc1)C(=O)N1CCOCC1`, the composite z-score in assay [1] was 0.665 (inactive); in the assay on XIP peptide (Xip251-270), 0.632. Also, the z-score is -2.32 in assay [2], -4.82 (inactive) in assay [3], -0.208 (inactive) in assay [4] and -0.0135 (inactive) in assay [5].

`Cc1ccc(N2C(=O)c3ccccc3[C@@H](C(=O)NC3CC3)[C@@H]2c2ccc(CO)cc2)nc1`: the composite z-score is -1.49 (inactive) in assay [1] and -0.0549 with XIP peptide (Xip251-270). For the same compound, the z-score was -0.651 in assay [2], -1.95 (inactive) in assay [3], -0.0109 (inactive) in assay [4] and -0.28 (inactive) in assay [5].

In the case of `CCCCCCc1nc(-c2cc(C)c(OC)c(C)c2)cc2c1[Si](C(C)C)(C(C)C)OC2`, the composite z-score in assay [1] was -0.267 (inactive); in the assay with XIP peptide (Xip251-270), -0.191. In addition, the z-score in assay [2] is -2.34; in assay [3] it was -0.772 (inactive); in assay [4], -0.157 (inactive); in assay [5] it was -0.188 (inactive).

Consider `C=CCOC(=O)[C@H]1[C@@H]2C(=O)O[C@@H](c3ccccc3)[C@@H](c3ccccc3)N2[C@@H](c2ccc(OCCOC(=O)[C@H]3C[C@H]4C(=O)N[C@@H](CCCC[N+](C)(C)C)C(=O)N4[C@H]3c3ccc(O)cc3)cc2)[C@]12C(=O)Nc1ccc(I)cc12`, for which the composite z-score in assay [1] was 1.7 (inactive); in the assay on XIP peptide (Xip251-270), 0.848. Moreover, the z-score was 0.615 in assay [2], -2.52 (inactive) in assay [3], -0.324 (inactive) in assay [4] and -0.62 (inactive) in assay [5].

`O=C1OCCC/C=C\[C@H]2OC34C=CCN(Cc5ccccc5)C(=O)[C@H]3N(CCCO)C(=O)[C@@H]4C12` (some centres not stated): the composite z-score in assay [1] is 0.0652 (inactive); in the assay on XIP peptide (Xip251-270), -0.616. The z-score in assay [2] is -0.125; in assay [3], -4.98 (inactive); in assay [4], -0.58 (inactive); in assay [5], -0.324 (inactive).
